S1P4 antag – S1P4 receptor antagonists, primary screen, cell-based. 0.26% of 220,000 active. S1P4-expressing cells, antagonist mode, reporter read-out. AID 1510, 2009. inhibition, % at 4.98 µM; in the data active = inhibition above about 29%;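 note: 0% = wells stimulated with agonist and 100% = vehicle wells without agonist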
Target sequence (O95977 whole entry, looked up): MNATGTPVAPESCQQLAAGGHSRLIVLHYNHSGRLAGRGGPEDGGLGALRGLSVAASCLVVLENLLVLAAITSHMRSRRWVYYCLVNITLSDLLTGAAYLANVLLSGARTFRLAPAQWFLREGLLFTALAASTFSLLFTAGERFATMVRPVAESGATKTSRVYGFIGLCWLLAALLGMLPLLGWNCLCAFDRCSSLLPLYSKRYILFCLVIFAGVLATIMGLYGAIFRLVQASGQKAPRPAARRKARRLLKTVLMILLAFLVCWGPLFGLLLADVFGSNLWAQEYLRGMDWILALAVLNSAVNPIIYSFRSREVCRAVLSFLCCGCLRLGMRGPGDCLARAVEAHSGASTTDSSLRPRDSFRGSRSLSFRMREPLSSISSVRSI
EP2 mod – EP2 receptor modulators, cAMP readout, primary screen, cell-based, HTRF cAMP, PGE2 stimulation; EP2-expressing cells, cAMP HTRF FRET, PGE2 co-stimulation; induction, % at 25 µM; AID 940, 2007; 0.83% of 260,000 active;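 active = compounds whose cAMP rise, as percent of the full-agonist control response, exceeds 60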;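 note: rat C6 glioma line stably carrying human EP2 under a CMV promoter; the protocol text gives 20 µM as final concentration; 100% = response of wells given 1 µM PGE2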
PGE2 EP2 inh – human EP2 receptor antagonists, primary screen, TR-FRET cAMP, C6 glioma cells. Prostaglandin E2 receptor EP2 subtype (Homo sapiens), P43116. C6 glioma cells expressing human EP2; cells stimulated with saturating PGE2. inhibition, % at 25 µM. 0.52% of 260,000 active. AID 1422, 2008;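 active = percent inhibition above 40 after rounding to a whole number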;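 note: rat C6 glioma host cells with rolipram phosphodiesterase inhibitor present; the protocol text gives 20 µM as final concentration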
S1P3 antag – S1P3 receptor antagonists, primary screen, cell-based; Sphingosine 1-phosphate receptor 3 (Homo sapiens), Q99500; CHO S1P3 NFAT-BLA reporter, FRET fluorescence, antagonist mode; inhibition, % at 4.98 µM; 0.27% of 170,000 active; AID 485, 2006;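 active = inhibition above the plate cutoff, the mean inhibition of test wells on that plate plus 3 SD, cut at about 28% in these data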;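 note: cells challenged with S1P at its EC80 of 0.8 µM; blue over green emission ratio from cleaved BLA substrate after 4 h stimulation; 0% = S1P-stimulated wells and 100% = unstimulated DMSO-only wells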
S1P4 ag – S1P4 receptor agonists, primary screen, cell-based | S1P4-expressing cell line, agonist reporter assay | 0.35% of 220,000 active | Sphingosine 1-phosphate receptor 4 (Homo sapiens), O95977 | AID 1509, 2009 | activation, % at 4.98 µM; in the data active = activation above about 11%;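 note: 0% = DMSO vehicle and 100% = reference agonist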
EP2 cAMP induct – cAMP induction in EP2, EP4, beta2-AR and parental cells, confirmation, counter-screen for EP2 modulator project, cell-based, five parallel assays, C6 glioma, HEK293; shares compounds with EP2 mod; cAMP HTRF induction; plus low (about EC15) PGE2 agonist; calls only at 20 µM (by protocol); 47% of 1,300 active; AID 1080, 2008;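 active = cAMP induction above 50% in the main assay while under 30% in all four parallel counter assays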;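 note: rat C6 glioma cells stably expressing human EP2 receptor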
* marks the source's active call; other numbers are inactive results; i = inactive; · = no result given; + = active, no number; ! = not active in a repeat. This is a sample that favours compounds with a hit; in the whole collection about 2% have one here.

SMILES	S1P4 antag	EP2 mod	PGE2 EP2 inh	S1P3 antag	S1P4 ag	EP2 cAMP induct
Cc1cc(C)cc(C(=N)c2ccccc2Cc2cccc3ccccc23)c1	·	53	37	·	·	i
COc1cccc(CN(Cc2ccco2)Cc2nc[nH]c2C)c1	·	-13	5	·	·	·
N#Cc1sc2nc(C3CC3)cc(-c3ccccc3)c2c1N	-13	83*	10	19	6	+
Cc1nc(N2N=C(c3ccc(Cl)cc3)CC2c2ccco2)sc1C(=O)N(C)C (centres undefined)	-10	72*	5	1	3	+
CCOc1ccccc1-c1nc2c(C(C)(C)C)nn(C)c2c(=O)[nH]1	-8	84*	15	2	1	+
Fc1ccc(N2CCN(Cc3c[nH]c4ccccc34)CC2)cc1	7	-56	7	-6	0	·
COc1cc2c(cc1CN(CCCN(C)C)Cc1ccco1)OCO2	·	7	2	·	·	·
O=c1[nH]c2ccc(Br)cc2c(-c2ccccc2)c1N1CCOCC1	-2	78*	·	-42	1	i
S=c1nc[nH]c2c1[nH]c1ccccc12	-16	83*	14	·	-1	i
Cc1nc2c(c(=O)[nH]1)CCN(C(=O)Cc1nn(C(C)C)c(=O)c3ccccc13)C2	·	-30	4	·	·	·
Cc1ccccc1Nc1nc(-c2cccnc2)nc2ccccc12	0	4	7	4	-2	·
COc1ccc(-c2nnc3n2N=C(C)CS3)cc1	15	6	6	·	-1	·
CCC(c1nnnn1C1CCCC1)N(Cc1cccs1)Cc1cc2cc(C)ccc2[nH]c1=O (centres undefined)	3	84*	9	17	0	i
Cc1ccccc1S(=O)(=O)c1c(C)cc(C)n(C(C)C)c1=O	-10	71*	3	·	0	+
COc1ccc(C(C(=O)NC2CCCC2)N(C(=O)c2ccco2)c2cc(C)cc(C)c2)cc1OC (centres undefined)	·	0	12	·	·	·
CCOC(=O)c1c(CC(C)C)csc1NC(=O)CCl	19	74*	·	·	-1	i
CCCCOc1ccccc1Cn1c(=O)oc2ccc(C)cc21	-17	79*	3	31	-1	+
Cc1cc(=O)oc(C)c1C(=O)OC(C(=O)c1ccccc1)c1ccccc1 (centres undefined)	-17	67*	8	7	3	i
CC(C)c1ccc2c(c1)CCC1C(C)(C(N)=O)CCCC21C (centres undefined)	·	52	5	·	·	+
O=c1[nH]c(N/N=C/c2ccccc2)nc2ccccc12	5	69*	6	·	4	+
CCc1ccc(Nc2oc(C)cc(=O)c2C(C)=O)cc1	-4	68*	24	9	-3	i
Cc1nn(CC(=O)NC(C)C2CCCCC2)c(=O)c2cc3sccc3n12 (centres undefined)	·	-25	·	·	·	·
CCOC(=O)c1c(N)sc(C(O)(C(F)(F)F)C(F)(F)F)c1-c1ccccc1	5	2	13	·	0	·
COc1ccc(C(=O)Nc2ccccc2N2CCCCC2)cc1[N+](=O)[O-]	5	52	5	-7	0	+
CCOC(=O)Cc1csc(NC(NC(=O)CC)(C(F)(F)F)C(F)(F)F)n1	-15	65*	10	-4	1	i
SMILES	S1P4 antag	EP2 mod	PGE2 EP2 inh	S1P3 antag	S1P4 ag	EP2 cAMP induct
Cc1cccc(NC(=S)N(Cc2ccco2)Cc2cc3cc(C)ccc3[nH]c2=O)c1	·	1	7	·	·	·
C=CCc1cc(C=O)cc(OC)c1OCc1c(Cl)cccc1Cl	-24	92*	8	·	2	+
CCC(C)N(C)C(=O)c1cc2ccccc2c(-c2ccccc2Cl)n1 (centres undefined)	-14	70*!	8	2	1	i
CCn1c(Cc2ccccc2)nnc1SCC(=O)N1C(C)CCCC1C (centres undefined)	·	12	9	·	·	·
CCOc1ccc(-c2noc(-c3ccncc3)n2)cc1OCC	-3	-19	10	0	-1	·
CCOc1ccc2c(c1)sc(N)[n+]2Cc1cc(C)cc2cccnc12	9	46	5	5	2	·
CC1(C)C2CCC1(C)C(OC(=O)CC(=O)O)C2 (centres undefined)	-9	62*	17	·	0	+
CCNC(=S)N(Cc1ccccc1)Cc1cc2cccc(C)c2[nH]c1=O	·	-34	12	·	·	·
COC(=O)CSc1nc(Cc2ccccc2)nc2ccccc12	-12	67*	13	0	0	+
COc1ccc2cc(CN(Cc3cccnc3)C(=S)NCc3ccccc3)c(=O)[nH]c2c1	·	-35	10	·	·	·
Nc1nc(Cc2ccccc2)nc(Cc2ccccc2)c1-c1ccccc1	·	67*	39	·	·	i
CCCN1/C(=C/c2ccc3ccc(OC)cc3[n+]2CCC)Sc2cc(C)ccc21	·	-71	26	·	·	·
CCCCCCCn1ccc(=N)cc1	-16	-1	14	·	-3	·
CCOC(=O)c1c(NC(=O)c2ccc(N3C(=O)[C@@H]4[C@H](C3=O)[C@H]3C=C[C@@H]4C3)cc2)sc2c1CC(C)CC2 (some centres undefined)	-20	55	17	-1	1	i
COc1cc2cc(CN(C(=O)c3ccc(Cl)cc3)C3CCCC3)c(=O)[nH]c2cc1OC	·	-51	12	·	·	·
N#Cc1sc2nc(-c3ccccc3)cc(-c3ccco3)c2c1N	-2	31	12	-4	1	·
O=C(O)CCCN1C(=O)/C(=C\c2ccco2)SC1=S	-3	74*	8	0	1	+
COc1ccc(-n2c(-c3cccc(OC)c3)nc(=S)c3c2CCCC3)cc1	-3	77*	18	·	-1	i
Nc1cc(-c2cccs2)nn(CC(=O)Nc2ccc(N3CCCCC3)cc2)c1=O	·	8	7	·	·	·
CCOC(=O)c1cc2c(=O)n3ccccc3nc2n(C(C)C)c1=NC(=O)c1ccco1	-14	-12	12	-13	5	·
CC1=C/C(=C(/c2ccc(O)c(C)c2)c2ccccc2C(=O)O)C=CC1=O	·	51	5	·	·	i
COc1ccc(-n2nnnc2SCC(=O)Nc2cccc(F)c2)c(OC)c1	·	-80	5	·	·	·
Cc1cccc(Oc2nc(-c3ccccc3)cc(C)c2S(C)(=O)=O)c1C	-7	72*	16	·	-3	+
Cc1c(C(=O)Nc2cccc3cccnc23)oc2ccccc12	-6	65*	8	-18	0	+
COc1ccc(C(=O)Nc2nnn(C)n2)cc1	·	24	7	·	·	·

Screening data: PubChem BioAssay, several laboratories
